# Data published in PubChem BioAssay (Tox21).
# Results filed as inconclusive are left out. Where a call stands in place of a potency, no number is given. Values without a mark were called inactive. Activity calls are given as the source filed them. Calls come from the whole dose curve; as a rule, active = well fitted cell-killing curve with a large enough effect in the repeat runs; inconclusive = weak or mixed curves, or effect the other way; inactive = flat fitted curve, though single readings scatter.
# How the values were obtained:
# [1] = cAMP Responsive Elements (CRE) small molecule antagonists, cell-based qHTS assay: qHTS cell viability counter screen (AID 2060913); note: nearly all actives have a fitted effect of over 40% in size; note: potency is the fitted concentration of half-maximal effect
# How it was run: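 CRE-bla HEK293T cells (2,000/well, 18 h) given compound plus NKH477 0.25 uM final for 3 h at 37C; viability counter-screen by CellTiter-Glo luminescence in same wells after 30 min.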
# [2] = cAMP Responsive Elements (CRE) small molecule agonists, cell-based qHTS assay: qHTS cell viability counter screen (AID 2060914);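 note: viability read after 3 h of compound exposure; nearly all actives have a fitted effect of over 50% in size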
# How it was run: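 HEK 293T CRE-bla; DMEM + 10% dialyzed FBS, 25 mM HEPES; 18 h pre-incubation; compound 3 h, 37 °C/5% CO2; CellTiter-Glo added after reporter read; luminescence after 30 min RT.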
Compound,Potency [1],Potency [2]
COc1ccc(NC(C)=O)cc1N,inactive,inactive
c1ccc2c(c1)CCc1ccccc1N2,inactive,inactive
CN(C)CCC=C1c2ccccc2CCc2ccccc21,inactive,inactive
Cc1ccc(Nc2nccc(N(C)c3ccc4c(C)n(C)nc4c3)n2)cc1S(N)(=O)=O,inactive,inactive
CC1CCCC1,inactive,inactive
CC(C)CO,inactive,inactive
O=c1[nH]c(=O)n([C@H]2CCCO2)cc1F,inactive,inactive
N#Cc1ccc(C(=O)O)cc1,inactive,inactive
COCc1nnc(-c2ccc[n+]([O-])c2)n1-c1c(Cl)c(Cl)cc2[nH]c(=O)c(=O)[nH]c12,inactive,inactive
C[C@H](NC(CCc1ccccc1)C(=O)O)C(=O)N1CCC[C@H]1C(=O)O (some centres undefined),inactive,inactive
O=Cc1c(Cl)cccc1Cl,inactive,inactive
CC(C)(CCl)c1ccccc1,inactive,inactive
c1ccc(CNc2ncnc3c2ncn3C2CCCCO2)cc1 (centres undefined),inactive,inactive
C=CC(C)(O)CCC=C(C)C (centres undefined),inactive,inactive
C=CCNCC=C,inactive,inactive
Cc1ccc(NC=O)c(C)c1,inactive,inactive
CC(C)(C)N,inactive,inactive
CCCCCC(=O)O[C@]1(C(C)=O)CC[C@H]2[C@@H]3CCC4=CC(=O)CC[C@]4(C)[C@H]3CC[C@@]21C,inactive,inactive
CCOC(=O)c1cnc2c(cnn2CC)c1NN=C(C)C,inactive,inactive

Compound,Potency [1],Potency [2]
CNC(=O)c1c(I)c(NC(C)=O)c(I)c(C(=O)O)c1I,inactive,inactive
CCn1ccc(NS(=O)(=O)c2ccc(N)cc2)nc1=O,inactive,inactive
CCOC(=O)CC,inactive,inactive
CC(C)CCOC(=O)c1ccccc1,inactive,inactive
CC1C2CC(CC2C2CCCC(O)C2)C1(C)C (centres undefined),inactive,inactive
[Cl][Nd]([Cl])[Cl],inactive,inactive
Cc1nnc(SCC2=C(C(=O)O)N3C(=O)[C@@H](NC(=O)Cn4cnnn4)[C@H]3SC2)s1,inactive,inactive
COc1ccc(OC(=O)N(CC(=O)O)Cc2ccc(OCCc3nc(-c4ccccc4)oc3C)cc2)cc1,inactive,inactive
CCCC[P+](CCCC)(CCCC)CCCC,inactive,inactive
Oc1cccc(O)c1O,inactive,inactive
Cc1ccc(Nc2ccc(O)c3c2C(=O)c2ccccc2C3=O)cc1,inactive,inactive
C=CCOCC(O)CO (centres undefined),inactive,inactive
c1ccc(OCc2ccc(CCCN3CCOCC3)cc2)cc1,inactive,inactive
CC(=O)Nc1ccc(C(=O)CCl)cc1,inactive,inactive
CN(C)C(=O)C(CCN1CCC(O)(c2ccc(Cl)cc2)CC1)(c1ccccc1)c1ccccc1,inactive,inactive
O=[N+]([O-])c1cccc(I)c1,inactive,inactive
COC(=O)[C@H]1[C@H]2C[C@@H]3c4[nH]c5cc(OC)ccc5c4CCN3C[C@H]2C[C@@H](OC(=O)c2cc(OC)c(OC)c(OC)c2)[C@@H]1OC,inactive,inactive
CC(C)(C)S,inactive,inactive
CCCCC(CC)COC(=O)/C=C\C(=O)OCC(CC)CCCC (centres undefined),inactive,inactive

Compound,Potency [1],Potency [2]
O=C1CCCc2c1cc1ccc3cccc4ccc2c1c34,inactive,inactive
CCCCCCCN,inactive,inactive
N#Cc1ccccc1C#N,inactive,inactive
O=C1NCCN1CCN1CCC(c2cn(-c3ccc(F)cc3)c3ccc(Cl)cc23)CC1,10.6 µM (active),inactive
C=C(C)C(=O)O[C@H]1C[C@@H]2CC[C@@]1(C)C2(C)C,inactive,inactive
OCCNCc1ccccc1,inactive,inactive
CC(CN1CC(=O)NC(=O)C1)N1CC(=O)NC(=O)C1 (centres undefined),inactive,inactive
CC(C)(C)c1ccc(CCC=O)cc1,inactive,inactive
CN1CCN(c2cc3c(cc2F)c(=O)c(C(=O)O)cn3-c2ccc(F)cc2)CC1,inactive,inactive
C1CCC2(CCCCO2)OC1,inactive,inactive
O=C(CCCN1CCN(c2ccc(F)cc2)CC1)NC1c2ccccc2CSc2ccccc21 (centres undefined),inactive,inactive
CC(C)[N+](C)(CCOC(=O)C1c2ccccc2Oc2ccccc21)C(C)C,inactive,inactive
CC(C)=CCl,inactive,inactive
CN(C)CCN(C)CCO,inactive,inactive
COC(=O)C1=C(C)NC(C)=C(C(=O)OCC(C)=O)C1c1ccccc1[N+](=O)[O-] (centres undefined),inactive,inactive
CC(=O)O[C@@H]1C[C@@H]2CC[C@@]1(C)C2(C)C,inactive,inactive
C=C(C)C(=O)OCCCCCCCCCCCCC,inactive,inactive
NC(=O)NC(N)=O,inactive,inactive
Cc1cccc(S(=O)(=O)O)c1C,inactive,inactive
